Measured values as given in the supplement of paper PMC6555819.

Experiments:
Assay in all cases: PBM binding z-score (relative to random genomic background probes); higher = stronger binding; sequences stand for … in GC…GCGATTGACAGCGTAGAATGAAGG
[1] = tested on: FXR:RXRa (NR concentration 270 nM, RXRa partner concentration 90 nM)
Method in brief: (§1)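 Ligand-free nuclear receptor dimers were applied to custom Agilent 4×180K protein-binding microarrays whose double-stranded probes carried direct-repeat seeds, single-nucleotide variants, half-site ablations and random human genomic background sequences in 34-nt variable regions. Incubation lasted 1 h. Binding z-scores were computed against the random background probes from regression-normalized fluorescence.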

[2] = tested on: LXRa:RXRa (NR concentration 270 nM, RXRa partner concentration 90 nM)
Method in brief: as §1

[3] = tested on: LXRa homodimer (NR concentration 270 nM)
Method in brief: as §1

[4] = tested on: LXRb:RXRa (NR concentration 270 nM, RXRa partner concentration 90 nM)
Method in brief: as §1

[5] = tested on: LXRb homodimer (NR concentration 270 nM)
Method in brief: as §1

[6] = tested on: PPARa:RXRa (NR concentration 270 nM, RXRa partner concentration 90 nM)
Method in brief: as §1

[7] = tested on: PPARg:RXRa (NR concentration 180 nM, RXRa partner concentration 90 nM)
Method in brief: as §1

[8] = tested on: PPARg:RXRa 270nM:90nM, anti-RXR (NR concentration 270 nM, RXRa partner concentration 90 nM)
Method in brief: as §1

[9] = tested on: PPARg:RXRa 30nM:10nM, anti-RXR (NR concentration 30 nM, RXRa partner concentration 10 nM)
Method in brief: as §1

[10] = tested on: PPARg:RXRa 90nM:30nM, anti-RXR (NR concentration 90 nM, RXRa partner concentration 30 nM)
Method in brief: as §1

[11] = tested on: PPARg:RXRa DBDmut IVT, anti-RXR (DBD mutation: RXRa K156A/R161A, NR concentration 270 nM, RXRa partner concentration 90 nM)
Method in brief: as §1

[12] = tested on: PPARg:RXRa IVT, anti-PPARg (NR concentration 270 nM, RXRa partner concentration 90 nM)
Method in brief: as §1

[13] = tested on: PPARg DBDmut:RXRa IVT, anti-PPARg (DBD mutation: PPARg1 K132A/R137A, NR concentration 270 nM, RXRa partner concentration 90 nM)
Method in brief: as §1

[14] = tested on: PPARg DBDmut IVT, anti-PPARg (DBD mutation: PPARg1 K132A/R137A, NR concentration 270 nM)
Method in brief: as §1

[15] = tested on: PPARg homodimer (NR concentration 180 nM)
Method in brief: as §1

[16] = tested on: PXR:RXRa (NR concentration 270 nM, RXRa partner concentration 90 nM)
Method in brief: as §1

[17] = tested on: PXR homodimer (NR concentration 270 nM)
Method in brief: as §1

[18] = tested on: RARa:RXR (NR concentration 270 nM, RXRa partner concentration 90 nM)
Method in brief: as §1

[19] = tested on: RARa homodimer (NR concentration 270 nM)
Method in brief: as §1

[20] = tested on: RARb:RXRa (NR concentration 270 nM, RXRa partner concentration 90 nM)
Method in brief: as §1

Sequence | PBM binding z-score [1] | PBM binding z-score [2] | PBM binding z-score [3] | PBM binding z-score [4] | PBM binding z-score [5] | PBM binding z-score [6] | PBM binding z-score [7] | PBM binding z-score [8] | PBM binding z-score [9] | PBM binding z-score [10] | PBM binding z-score [11] | PBM binding z-score [12] | PBM binding z-score [13] | PBM binding z-score [14] | PBM binding z-score [15] | PBM binding z-score [16] | PBM binding z-score [17] | PBM binding z-score [18] | PBM binding z-score [19] | PBM binding z-score [20]
TCTTGTAGATCAGCAGGTTAAGAAAGCTGGCCAA | -0.00874 | 0.161 | -0.357 | 0.167 | -0.4 | 0.684 | -0.446 | 1.3 | 2.21 | 1.66 | 1.47 | 0.491 | 0.15 | 0.117 | -0.272 | 0.155 | -0.284 | 0.351 | -0.421 | 0.213
AGTCAAAGTTCAGGACGAGGTAAGGTAAAGCACG | 4.31 | 3.87 | 1.46 | 1.95 | 0.293 | 3.46 | 4.39 | 5.12 | 2.13 | 4.27 | -0.019 | 1.69 | 0.348 | -0.0383 | 2.01 | 2.5 | 1.18 | 2.42 | 1.06 | 4.4
ATATGTAGGTTAAGGGTCATTTAGGTTGGTTCGC | 5.62 | 4.94 | 3.45 | 4.87 | 1.82 | 6.75 | 11.6 | 9.62 | 10.6 | 11 | 7.27 | 7.94 | 3.6 | 3.31 | 3.63 | 5.37 | 2.03 | 5.61 | 2.42 | 3.61
TAGCCTAGGTCATGCGGGCCAGTATGGTGTCGGC | 3.96 | 3.27 | -0.0396 | 1.44 | -0.233 | 3.43 | 1.79 | 2.41 | -0.0378 | 1.2 | 1.73 | 2.9 | -0.0668 | -0.181 | 0.816 | 1.42 | -0.582 | 2.52 | -0.311 | 3.65
CCAGACAGGTGTGAAGGTAACTCAGCCTCGATTA | -0.289 | -0.378 | 0.0718 | -0.315 | -0.724 | -0.298 | 0.084 | -0.131 | -0.615 | -0.443 | -0.0821 | -0.409 | -1.46 | -0.767 | 0.376 | -0.386 | 0.146 | -0.273 | 0.322 | -0.103
CGTCAAAGTTCAAGGTAACCTAACAGAAAGCAGC | 6.46 | 5.68 | 2.88 | 3.53 | 0.767 | 5.05 | 4.79 | 5.23 | 1.93 | 3.95 | 0.978 | 2.67 | 0.466 | 0.361 | 2.09 | 4.03 | 2.12 | 3.26 | 1.18 | 5.37
ACTAGCAGGCCATGGGTCACTCAAGATTAGTCCG | 0.425 | 0.807 | -0.304 | 0.694 | -0.564 | 2.85 | 4.82 | 5.14 | 4.15 | 5.31 | 0.912 | 2.7 | -0.371 | -0.346 | 0.473 | 0.85 | -0.43 | 1.56 | -0.392 | 1.94
TCTGCTAGGTCAGTTGGTCAGCTTACGAGCTGCC | 0.94 | 0.456 | -0.755 | 0.14 | 0.216 | 1.29 | 0.177 | 1.69 | 0.977 | 1.39 | 2.73 | 3.32 | 0.732 | -0.0451 | -0.25 | 0.13 | -0.847 | 0.661 | -0.758 | 3.36
TCATATAGGTAAACAGATGAAAGTCCGTAAGTTA | 1.23 | 0.739 | 0.342 | 0.86 | -0.0548 | 1.14 | 1.36 | 2.08 | 3.81 | 3.18 | 3.98 | 2.76 | 1.5 | 0.808 | 0.603 | 0.869 | 0.583 | 0.622 | 1.28 | 0.483
GCTAGTTGGTAAGTAAAAGGTCACACACCGGTCG | 2.63 | 4.22 | 4.45 | 3.94 | 0.812 | 4.58 | 4.49 | 6.32 | 4.94 | 6.92 | 0.354 | 3.04 | -0.0152 | 0.693 | 5.08 | 5.18 | 1.13 | 6.32 | 2.74 | 4.08
CCTTACGTGTCACTGACAGGTTATAGCATTTGGA | 0.791 | 1.07 | 0.634 | 1.18 | 0.446 | 1.29 | 0.601 | 0.469 | 0.356 | 0.704 | 2.18 | 1.32 | 0.83 | 1.13 | 1.53 | 0.903 | 0.611 | 1.21 | 1.67 | 1.19
CGTCCAAGGTCATAGTAGGTCAGTGAAGACAGAT | 7.5 | 7.17 | 4.25 | 5.79 | 1.31 | 5.54 | 5.27 | 5.42 | 2.67 | 4.32 | 4.15 | 5.33 | 1.45 | -0.159 | 2.97 | 5.67 | 2.73 | 5.14 | 1.92 | 5.12
AATACAAGGTCACTAGGCCAGAGTAGGTACGAAT | 7.35 | 6.14 | 4.32 | 4.79 | 2.19 | 6.29 | 8.24 | 6.63 | 3.8 | 6.05 | 4.85 | 6.56 | 2.9 | 1.98 | 3.01 | 3.63 | 0.919 | 4.05 | 1.19 | 5.31
CCTAGCAGGCCAGGGTCACTCAGGCATTTCGCTT | 1.73 | 1.43 | -0.738 | 1.49 | -0.994 | 2.75 | 0.469 | 1.25 | -0.561 | 0.308 | -0.00567 | 0.705 | -1.33 | -1.04 | 0.362 | 2.21 | -0.351 | 2.78 | -0.431 | 2.47
CGTCCAAGGTCAGCGAGGTCAGTGAATGCCGAGT | 6.31 | 5.26 | 1.83 | 4.28 | 0.00119 | 5 | 3.79 | 4.78 | 0.896 | 3.3 | 3.43 | 3.81 | -0.776 | -0.834 | 4.66 | 6.03 | 11.6 | 5.42 | 1.25 | 5.45
